Values joined by “and” are separate entries in the source; they are usually repeats but may differ in a detail not shown here. Equal entries are not always repeated.

Type in all cases: functional
The target of test [1] is Solute carrier family 2, facilitated glucose transporter member 1 (Homo sapiens) (UniProt P11166). Kind of test: ST_JUDE_LEISH: Cytotoxicity at 2uM final concentration against transgenic Leishmania Mexicana promastigotes LmGLUT1 that are glucose transport deficient and complemented with the human glucose transporter GLUT1. Activity is measured by DNA content using SYBR green in vitro.
Chain of Solute carrier family 2, facilitated glucose transporter member 1 (Homo sapiens) (P11166 whole entry): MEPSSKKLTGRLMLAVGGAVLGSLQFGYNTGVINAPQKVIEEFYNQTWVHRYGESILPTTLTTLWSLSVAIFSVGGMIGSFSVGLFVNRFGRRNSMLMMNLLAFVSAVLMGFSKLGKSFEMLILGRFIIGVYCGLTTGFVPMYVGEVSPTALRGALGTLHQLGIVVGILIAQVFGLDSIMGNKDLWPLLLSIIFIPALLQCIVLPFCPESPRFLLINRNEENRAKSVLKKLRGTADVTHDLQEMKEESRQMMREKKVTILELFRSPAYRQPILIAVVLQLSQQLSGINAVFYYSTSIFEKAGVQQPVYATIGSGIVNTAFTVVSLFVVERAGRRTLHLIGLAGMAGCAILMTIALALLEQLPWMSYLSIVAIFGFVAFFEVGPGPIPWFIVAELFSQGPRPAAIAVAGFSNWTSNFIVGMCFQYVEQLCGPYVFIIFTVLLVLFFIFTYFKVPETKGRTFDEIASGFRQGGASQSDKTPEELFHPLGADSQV

Test [2] has as its target Hexose transporter 1 (Plasmodium falciparum) (UniProt O97467). Kind of test: ST_JUDE_LEISH: Cytotoxicity at 2uM final concentration against transgenic Leishmania Mexicana promastigotes LmPfHT that are glucose transport deficient and complemented with the Plasmodium falciparum hexose transporter. Activity is measured by DNA content using SYBR green in vitro.
Test [3] concerns the target Glucose transporter (Leishmania mexicana) (UniProt O61059). As to the kind of experiment: ST_JUDE_LEISH: Cytotoxicity at 2uM final concentration against transgenic Leishmania Mexicana promastigotes LmGT2 that are glucose transport deficient and complemented with the L. Mexicana glucose transporter 2. Activity is measured by DNA content using SYBR green in vitro.

Usually inhibition stands for the drop in the measured response relative to a control, in per cent. For `CC(=NO)C1=C(O)C(c2ccccc2)N(c2ccccc2)C1=O` (centres undefined), the inhibition in test [1] was found to be 1.86%; in test [2], 2.06%; in test [3], 1.72%.
In the case of `CCC(C)NS(=O)(=O)c1ccc2nc(Nc3ccc(C)cc3)n(C3CCCCC3)c2c1` (centres undefined), the results for the inhibition in test [1], in test [2] and in test [3] were 5.26%, 4.02% and 3.35%, respectively.
Turning to `Cc1ccc(NC(=O)c2ccc(CN3CCCN(CC4CCCCC4)CC3)cc2)cc1`, the inhibition came out at 7.01% in test [1], 8.37% in test [2] and 9.64% in test [3].
As for `COc1cc2nc(N3CCC(CNC(=O)c4ccc(-c5ccc(C#N)cc5C)cc4)CC3)nc(N)c2cc1OC`, the figures for the inhibition in test [1], in test [2] and in test [3] were 1.67%, 1.27% and 0.49%, respectively.
The like results for `O=C(Nc1cccc(-c2ccc(CN3CCCC3)cc2)c1)c1ccc(Cl)cc1` were, in that order, 3.03%, 1.53% and 1.42%.
Regarding `O=C1Nc2cccc3c2C1(CCCCN1CCC(c2cc4ccncc4[nH]2)CC1)CCC3` (centres undefined), the inhibition in test [1] is -0.19% and 8.55%; in test [2], 0.01% and 8.94%; in test [3], -0.84% and 8.48%.
Regarding `CC(=O)Nc1ccc(CN(Cc2ccc(OC(C)(C)C)cc2)Cc2ccc3c(c2)OCCO3)cc1`, the inhibition in test [1] is 7.25%; in test [2], 3.27%; in test [3], 6.45%.
The corresponding values for `CCc1cccc(C)c1-n1nc(-c2cc(C(C)(C)C)oc2C)cc1N` are 2.34%, 1.75% and 0.33%.
The corresponding values for `CCCCNc1cc(C)nc(NCc2ccccc2)n1` are 22.1%, 16.4% and 5.11%.
For `Cc1cc(N2CCN(C)CC2)nc2ccc(NC(=O)c3cccc(N(C)C)c3)cc12`, the values for the inhibition in test [1], in test [2] and in test [3] were 7.09%, 7.99% and 10.2%, respectively.
For `O=C(Nc1ccc([N+](=O)[O-])cc1)Nc1cc(C(F)(F)F)ccc1F`, the inhibition in test [1] came out at 0.91%; in test [2], 1.47%; in test [3], 3.15%.
Take `Cc1cc(Cc2ccc(S(=O)(=O)c3cc4c(cc3O)CCN(C)CC4)cc2)ccc1Cl`: the inhibition was -0.06% in test [1], 2.07% in test [2] and 0.31% in test [3].
As for `Clc1ccc(Cn2nc(Br)nc2Br)c(Cl)c1`, the inhibition in test [1] is -0.61%; in test [2], -1.03%; in test [3], -4.56%.
The like results for `CCOc1ccc(-c2nonc2NC(=O)c2ccc(Cl)cc2)cc1OCC` were, in that order, 4.45%, 4.43% and 4.61%.
Consider `CN1CCN(CCCN(Cc2cccc(-c3ccc(CNCc4ccc5c(c4)OCO5)cc3)c2)C(=O)Nc2ccccc2)CC1`, for which the inhibition in test [1] is 1.77%; in test [2] it was 4.4%; in test [3] it was 1.33%.
The like results for `c1ccc2c(NCCc3c[nH]cn3)c3ccccc3nc2c1` were, in that order, 0.58%, 4.05% and 2.23%.
As for `Cc1cc(N(C)C2CCN(CC3CCCCC3)C2)nc(Nc2ccc(Cl)cc2)n1` (centres undefined), the inhibition in test [1] is 7.35%; in test [2], 5.97%; in test [3] it was 4.28%.
The corresponding values for `COc1ccc2nccc([C@@H](O)CN3CCC(NCc4cc5cc([N+](=O)[O-])ccc5[nH]4)CC3)c2c1` are 8.79%, 6.38% and 4.29%.
Consider `C[C@@H](CC1CCCCC1)NCc1cccc(NS(=O)(=O)c2ccc(O)c(-c3ccno3)c2)c1`, for which the figures for the inhibition in test [1], in test [2] and in test [3] were 10.7%, 8.37% and 14.5%, respectively.
The like results for `CCCc1cc(Cc2cnc(N)nc2N)cc(CCC)c1OC` were, in that order, 4.11%, 1.27% and -2.49%.
For `Cc1ccc2c(Cc3cnc(N)nc3N)cc(C)c(N)c2n1`, the inhibition in test [1] is 2.06%; in test [2], 3.47%; in test [3] it was -0.09%.
For `CSc1ccc2ccccc2c1CCNCCCCNCCc1c(SC)ccc2ccccc12`, the figures for the inhibition in test [1], in test [2] and in test [3] were 68.9%, 96.1% and 81.6%, respectively.
The corresponding values for `Oc1ccc(-c2ccccc2)cc1CN1CCCCC1` are 4.4%, 5.51% and -0.56%.
With `CC(C)NCc1ccc(-c2cccc(NC(=O)c3ccc(Cl)cc3)c2)cc1`, the inhibition stood at 8.23% in test [1], 6.77% in test [2] and 7.51% in test [3].
The like results for `CCCCNC(=O)[C@H](CC1CCCCC1)NC(=O)c1ccc(O)c(-c2ccc(Cl)c(Cl)c2)c1` were, in that order, -0.2%, -1.98% and 0.36%.
The like results for `O=C(Nc1cccc(-c2nn3ccccc3c2-c2ccnc(Nc3ccccc3)n2)c1)c1c(F)cccc1F` were, in that order, 0.96%, 5.19% and 1.51%.
As to `CCC(C)NC(=O)Nc1ccc(-c2cccc(-c3nc4cc(C(F)(F)F)ccc4[nH]3)c2)cc1` (centres undefined), the inhibition was determined as 9.64% in test [1], 8.86% in test [2] and 4.56% in test [3].
In the case of `CCCCCCCC1CCN(C[C@H](O)c2ccnc3ccc(OC)cc23)CC1`, the inhibition in test [1] stood at 2.75%; in test [2] it was 0.96%; in test [3], 2.08%.
The corresponding values for `COc1ccc(C(=O)N2CCN(c3ccc([N+](=O)[O-])c(NC4CC4)c3)CC2)cc1Br` are 14.4%, 14.1% and 12.6%.
Turning to `COc1ccc(-c2nnc(Sc3ccc(C#N)c([N+](=O)[O-])c3)n2CCC(C)C)cc1`, the inhibition in test [1] was 5.19%; in test [2] it was 5.04%; in test [3], -0.81%.
With `N=C(N)NN=CC(=O)Nc1ccc(Br)cc1`, the inhibition is -1.7% in test [1], -4.24% in test [2] and -1.29% in test [3].
The corresponding values for `CC(Cl)=CCc1c(C)nc2c(ccc3ccccc32)c1O` are 4.44%, 3.06% and 3.58%.
As to `NCCNc1ccc([N+](=O)[O-])cc1C(=O)Nc1cccc(C(F)(F)F)c1`, the figures for the inhibition in test [1], in test [2] and in test [3] were 3.02%, 3.19% and 3.98%, respectively.
For `O=C(Nc1ccc(-c2ccccc2)cc1)Nc1cccc(Cn2ncc(N3CCCNCC3)c(Cl)c2=O)c1`, the results for the inhibition in test [1], in test [2] and in test [3] were 1.74%, 0.84% and 0.04%, respectively.
The like results for `COc1ccc(CN(C)CCCc2ccc(NC(=O)Cc3ccc4nc(-c5ccccc5)ccc4c3)cc2)cc1OC` were, in that order, 19.3%, 11.1% and 6.65%.
For `CC(NC(C)c1cccc(Cl)c1)C(=O)Nc1cc(C(F)(F)F)ccc1N1CCOCC1` (centres undefined), the inhibition is 0.88% in test [1], 0.48% in test [2] and -9.9% in test [3].
For the compound `COc1ccc2c(=NN=Cc3cccnc3)cc(C)[nH]c2c1`, the inhibition was 1.93% in test [1], 0.44% in test [2] and 1.52% in test [3].
The like results for `CCCCn1c(-c2ccco2)nc2c(c(=O)c3ccccc3n2C)c1=O` were, in that order, 8.79%, 5.89% and 4.14%.

Values taken from ChEMBL document CHEMBL3433997, “St. Jude Leishmania screening dataset” (2016).
